# Results as given in the supplement of paper PMC12636033.
# ± gives the standard deviation of the averaged measurements. The full ranking holds about 33,000 sequences; the median of “E-score (rank enrichment, -0.5 to 0.5)” is about -0.0028, and the highest 2% start at about 0.23. The sample holds the highest values, similar sequences and a random draw of the others, so the mix is not that of the screen.
# Test system: 2Sb-muMax20 (muMax20 with two 1,3-bis(methyl)benzene Cys staples, A13C/A17C and Q88C/A92C, C-terminal Lys)
# Experiment: PBM 8-mer E-score (E-score (rank enrichment, -0.5 to 0.5)); higher = stronger preferential binding
# Experimental: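 Protein binding microarray (universal PBM chip covering all 10-mers in fixed probe flanks) with chemically synthesized human Max(13-93) bHLH-LZ analogs (not full-length Max) bearing noncanonical residues (hArg, Tha, Aib, Nle at 65) and aromatic Cys staples. Read-out per 8-mer (and its reverse complement): E-score (rank-based enrichment, -0.5 to 0.5) and Z-score of median probe intensity.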
row,Sequence,PBM 8-mer E-score
1,CATGCATA,0.177 ± 0.0083
2,ATAATGGG,0.238 ± 0.034
3,AATGAGAA,-0.0163 ± 0.03
4,AATCCCCA,0.258 ± 0.01
5,GTCCCCAA,0.0368 ± 0.035
6,GTTGATTA,0.259 ± 0.0094
7,ACCGGGAT,-0.253 ± 0.025
8,CGCCCCCA,-0.0972 ± 0.11
9,ACTTGTTA,0.173 ± 0.0031
10,ACGTGGAT,0.207 ± 0.043
11,AAAGATAA,0.124 ± 0.033
12,ATATTCAA,0.171 ± 0.023
13,CTATTTCC,0.259 ± 0.0072
14,ATATTAAA,0.234 ± 0.046
15,CGGGATTA,0.032 ± 0.017
16,ACAAAATA,0.193 ± 0.13
17,CACACATA,0.00584 ± 0.1
18,AATGTAAA,0.211 ± 0.015
19,AAAACGAG,-0.00059 ± 0.034
20,GATGATCC,-0.0779 ± 0.039
21,CATAACCA,0.16 ± 0.018
22,GCCCGCCA,0.0111 ± 0.022
23,AAACACGA,0.14 ± 0.053
24,ATAACGTC,0.0413 ± 0.0089
25,ATTACAGA,-0.121 ± 0.03

row,Sequence,PBM 8-mer E-score
1,CGTTTCTC,-0.0396 ± 0.11
2,CATGGGTA,0.053 ± 0.028
3,AGAATTGA,-0.00649 ± 0.005
4,AGACCTAG,-0.205 ± 0.0049
5,AAATCGAC,0.0123 ± 0.035
6,CCAACGAA,-0.0751 ± 0.0019
7,ACCACGAC,-0.0523 ± 0.04
8,CCCACGCC,-0.189 ± 0.095
9,CAATAAAA,0.284 ± 0.016
10,ACTCCCCG,0.168 ± 0.015
11,ACAACCCC,0.237 ± 0.088
12,GCACTAGC,0.109 ± 0.017
13,ACGCATAG,-0.0652 ± 0.023
14,AAGGTATT,0.0792 ± 0.027
15,CTAGGCAA,-0.167 ± 0.047
16,GGTATACA,0.105 ± 0.011
17,ATCGCGAT,0.255 ± 0.036
18,GCAATTCC,-0.0345 ± 0.025
19,GCATATGC,0.259 ± 0.011
20,CGAAGTCA,-0.106 ± 0.12
21,CGGCCCAA,-0.0811 ± 0.15
22,AAAGGTTA,0.0976 ± 0.032
23,CAGTAGGG,0.111 ± 0.065
24,CCATATGG,0.322 ± 0.0072
25,ACAGAAAG,0.278 ± 0.04

row,Sequence,PBM 8-mer E-score
1,TGTTAACA,0.301 ± 0.013
2,CCCCACAG,-0.09771 ± 0.00011
3,GCCACTCC,-0.166 ± 0.023
4,GTTCGCTA,-0.0331 ± 0.033
5,GGCCGCAC,-0.0381 ± 0.06
6,GACGGAAC,-0.127 ± 0.049
7,CATGTGGG,0.193 ± 0.0078
8,GCAGGAAA,0.00101 ± 0.013
9,CGCCCACC,0.312 ± 0.0061
10,AAGCCTGA,-0.17 ± 0.034
11,AAACGACG,0.0001 ± 0.01
12,ACACGAGT,0.248 ± 0.044
13,GTCCATTA,0.107 ± 0.015
14,CTAATGTC,-0.0718 ± 0.018
15,AGGAGGGG,0.297 ± 0.06
16,GATAGCCC,0.0239 ± 0.026
17,AGACCGCC,-0.0551 ± 0.0086
18,CAATGCTC,-0.0184 ± 0.021
19,TGTATACA,0.259 ± 0.05
20,AATACGTA,0.231 ± 0.019
21,CAATACAA,0.234 ± 0.0058
22,AATCCCCG,0.0673 ± 0.076
23,CGGCACAG,-0.151 ± 0.028
24,CACGTGAG,0.186 ± 0.016
25,GGTTGTTA,0.116 ± 0.038

row,Sequence,PBM 8-mer E-score
1,GATATTAC,0.187 ± 0.088
2,CAATACAG,0.00554 ± 0.011
3,ATTCTGCG,-0.00613 ± 0.071
4,CAGGATAG,0.0195 ± 0.012
5,CGCTGACA,-0.122 ± 0.0063
6,CGAGAGCA,-0.0422 ± 0.048
7,CATGTGCC,0.161 ± 0.0077
8,CCACGTTC,0.0604 ± 0.011
9,ATAACCTC,0.175 ± 0.016
10,AACGTGCG,0.152 ± 0.016
11,CCGCCCCG,0.287 ± 0.1
12,AGATGCGC,0.0628 ± 0.014
13,CGTATCTA,-0.126 ± 0.083
14,CAGTTAAC,0.0298 ± 0.036
15,ATATCATA,0.239 ± 0.055
16,GAGGCTCC,-0.117 ± 0.064
17,ATAATGGA,0.185 ± 0.0033
18,AACCCCAG,0.0383 ± 0.14
19,TTCCCCAA,0.32 ± 0.021
20,TACTGGAA,0.187 ± 0.013
21,AATACGCA,0.251 ± 0.0039
22,GCCCCAAA,0.117 ± 0.0026
23,ATAGGGGA,0.18 ± 0.0034
24,ATGATACC,0.127 ± 0.024
25,CCCGCCTC,0.0922 ± 0.074

row,Sequence,PBM 8-mer E-score
1,GGCCACGA,-0.0901 ± 0.0031
2,AAAAATAT,0.16 ± 0.01
3,CGTACAAG,-0.0151 ± 0.087
4,ACCCAAGT,0.282 ± 0.052
5,AAGGCCCG,-0.159 ± 0.055
6,ATCTCCAA,0.107 ± 0.026
7,GGTGCCGA,-0.189 ± 0.027
8,AAGTGGGC,0.0223 ± 0.023
9,AAATCACA,0.199 ± 0.0051
10,ACAGCAAG,0.24 ± 0.03
11,GGGCCAGA,-0.122 ± 0.054
12,ATCTGTCC,0.0828 ± 0.032
13,CCCATCAC,0.249 ± 0.026
14,CAAGGCAC,0.0684 ± 0.076
15,GAAAACGA,-0.0116 ± 0.016
16,GTTAAATA,0.23 ± 0.023
17,AATGTACG,0.115 ± 0.053
18,TAGTTCGA,0.117 ± 0.065
19,CGAATGTA,0.241 ± 0.011
20,AGGTGCAG,-0.176 ± 0.029
21,CCATACAA,0.115 ± 0.024
22,ACCCCTCC,0.258 ± 0.052
23,GTCTAGTA,0.247 ± 0.051
24,AAATTATG,0.168 ± 0.0019
25,GCCAACTA,0.0147 ± 0.076

row,Sequence,PBM 8-mer E-score
1,CCAGTAGA,-0.0423 ± 0.068
2,CGTCTCCA,-0.0564 ± 0.02
3,ATAAAGCG,0.0637 ± 0.015
4,CATAAGTA,0.163 ± 0.049
5,ACCTGTCC,0.0598 ± 0.062
6,AACGAGAA,0.238 ± 0.04
7,CGTCAATA,-0.0166 ± 0.034
8,ATGTCCCC,0.0908 ± 0.0075
9,AAAGGGGA,0.101 ± 0.002
10,CCGAGAGC,-0.304 ± 0.02
11,AACGCTCT,-0.0435 ± 0.014
12,ACCGGCGT,-0.189 ± 0.05
13,ACAGAAAC,0.126 ± 0.0055
14,GTGATCAA,-0.00195 ± 0.013
15,TACATTAA,0.25 ± 0.03
16,CACGTATA,0.0602 ± 0.053
17,GAATGCTA,-0.216 ± 0.036
18,AGCCTATG,-0.168 ± 0.032
19,ATATTAGG,0.287 ± 0.008
20,AATTAATA,0.217 ± 0.011
21,ACGCCCCC,-0.18 ± 0.1
22,CATCGTTC,-0.12 ± 0.012
23,GGAAGTAA,0.262 ± 0.0039
24,GGCTGTGA,-0.181 ± 0.072
25,ACTCACTC,0.00443 ± 0.03

row,Sequence,PBM 8-mer E-score
1,ACTGTTCT,0.114 ± 0.014
2,CTCCCCAG,0.162 ± 0.085
3,GTTGATGA,0.108 ± 0.0079
4,CATCAATA,0.0338 ± 0.066
5,AGTGTGCA,0.127 ± 0.052
6,AGAACCAG,-0.11 ± 0.019
7,ACCCCGAT,0.136 ± 0.042
8,ATTATCCA,0.0946 ± 0.055
9,ACGTAGGC,-0.161 ± 0.069
10,CCCCTCCG,0.00173 ± 0.08
11,GGCCCACA,-0.0654 ± 0.04
12,ACTAATAG,0.261 ± 0.027
13,CAAATTGG,0.0841 ± 0.087
14,CGCTACCC,-0.0659 ± 0.038
15,CTGATTAA,0.0112 ± 0.038
16,TACCCCTA,0.316 ± 0.0051
17,GCTACTAC,0.233 ± 0.0041
18,AACAAGAT,0.136 ± 0.05
19,GGCATGCA,-0.0517 ± 0.02
20,GTTGCTAA,0.124 ± 0.023
21,ATGATCCG,-0.186 ± 0.035
22,ATTGGGGA,0.244 ± 0.0088
23,CTATTTCA,0.135 ± 0.01
24,AATATGAT,0.252 ± 0.03
25,CCGTATGC,-0.07 ± 0.043
